Consider 16 molecules from PubChem BioAssay (NCI).

Assay in all cases: NCI-60 one-dose screen, 48 h (100 = growth as untreated, 0 = no growth, -100 = all killed)
What all share (conditions): 10 µM unless noted

The test system of assay [1] is T-47D breast.
The test system of assay [2] is BT-549 breast.
For assay [3], the system named is MDA-MB-435 melanoma.
Assay [4] relates to MCF7 breast.
For assay [5], the system named is HCT-116 colon.
The subject of assay [6] is HCC-2998 colon.
Assay [7] has as its system KM12 colon.
Assay [8] relates to SW-620 colon.

About 83,000 compounds went through this panel and 20% of them were active in at least one assay; those are over-represented in the sample as a whole.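 Percent growth is the endpoint: 0 to 100 indicates growth inhibition (40 means 60% inhibition), 0 means no net growth, and negative values indicate cell death.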 Unmarked numbers belong to inactive results. The source made the active and inactive calls. How the source made its calls: active means growth percent below 10; inactive means the rest. *1 amine or outer side, *2 acyl side, *3 side chain or, on linkers, in order; H or OH if unused. Where a SMILES comes first, the peptide text is derived from it. Bridges are numbered along the chain shown (N, C = ends). Roman numbers before positions name the chains, in order. [ ]: non-standard residue; d: D form. Actinocin(1to9) = Cc1c2oc3c(C)ccc(C(=O)[*:2])c3nc-2c(C(=O)[*:1])c(N)c1=O; NMeV = CN[CH](C(=O)O)C(C)C; Sar = CNCC(=O)O

Regarding `O=C(c1ccccc1)C(O)C(Br)(CBr)c1ccccc1` (centres undefined), the growth is 98.6% in assay [1]; 68.4% in assay [2]; 67.4% in assay [3]; 81.5% in assay [4]; 57.2% in assay [5]; 87.1% in assay [6]. Also, the growth in assay [7] was 80.5%.
Regarding `Oc1c(Cl)cc(Cl)cc1C(c1cc(Cl)cc(Cl)c1O)C(Cl)(Cl)Cl`, the growth in assay [1] is 1.95% (active); in assay [2], 7.91% (active); in assay [8], 9.94% (active); in assay [4] it was 4.85% (active); in assay [5] it was 0.34% (active); in assay [7], -0.332% (active).
Turning to `Oc1ccc2ccccc2c1N=Nc1nccs1`, the growth is 15.5% in assay [1]; 35.3% in assay [3]; 24.7% in assay [8]; 17.1% in assay [4]; -20.8% (active) in assay [5]; -5.47% (active) in assay [6]. Further, the growth in assay [7] was 25%.
As for `CN1CCC(c2ccccc2)(c2ccccc2)C(=O)C1`, the growth is 13.7% in assay [1]; 115% in assay [2]; 98.9% in assay [3]; 27.7% in assay [4]; 64.8% in assay [5]; 82.1% in assay [6]. In assay [7], the growth was 92.2%.
In the case of `Cc1ccc(N2C(=O)C=CC2=O)cc1`, the growth in assay [1] was 112%; in assay [2], 105%; in assay [3], 117%; in assay [8], -11.5% (active); in assay [5] it was 101%; in assay [6] it was 94.3%. For the same molecule, the growth in assay [7] was 108%.
With `CCCOC(=O)c1nc(N(CC2CCCCC2)C(=O)NC)sc1/N=C/c1ccccc1`, the growth in assay [1] was 15.2%; in assay [2], 18.9%; in assay [3], -46.9% (active); in assay [4], 3.21% (active); in assay [5] it was -25.6% (active); in assay [6], -78.7% (active). The growth in assay [7] was 7.21% (active).
As for `CSc1nc(C)c(C(=O)CCN2CCN(c3ccccn3)CC2)s1`, the growth in assay [1] is 66.7%; in assay [2], 113%; in assay [3] it was 104%; in assay [8], 100%; in assay [4], 61.2%; in assay [6], 106%. For the same molecule, in assay [7], the growth is 106%.
For `CCC(C)C1NC(=O)C(NC(=O)c2c3nc4c(C(=O)NC5C(=O)NC(C(C)CC)C(=O)N6CCCC6C(=O)N(C)CC(=O)N(C)C(C(C)C)C(=O)OC5C)ccc(C)c4oc-3c(C)c(=O)c2N)C(C)OC(=O)C(C(C)C)N(C)C(=O)CN(C)C(=O)C2CCCN2C1=O` (centres undefined) (I: TIP[Sar][NMeV] / II: TIP[Sar][NMeV]; ester I:1-I:C, II:1-II:C; linker I:N-II:N via Actinocin(1to9); configuration not given here), the growth is -8.27% (active) in assay [1]; -41.6% (active) in assay [2]; -91.1% (active) in assay [3]; -20.8% (active) in assay [8]; -26.2% (active) in assay [4]; -25.6% (active) in assay [7].
`CN(C)c1ccc(/C=C/c2sc3ccc4ccccc4c3[n+]2C)cc1`: the growth was -10.9% (active) in assay [1]; -34.8% (active) in assay [3]; -63.9% (active) in assay [8]; -9.73% (active) in assay [4]; -71.8% (active) in assay [5]; -91.5% (active) in assay [6]. Also, the growth in assay [7] is -63% (active).
Regarding `O=[N+]([O-])c1ccc2c(c1)Cc1ccccc1-2`, the growth in assay [1] is 94%; in assay [3], 99.4%; in assay [8] it was 95.8%; in assay [4] it was 94.8%; in assay [5] it was 91.3%; in assay [6], 98.3%. Besides, the growth in assay [7] is 98.3%.
As for `O=C(CBr)c1ccc(OC(=O)c2ccccc2)cc1`, the growth in assay [1] was 95.7%; in assay [2], 105%; in assay [3], 106%; in assay [8], 88.4%; in assay [4], 92.5%; in assay [7], 106%.
For the molecule `O=C1C=CC(O)=CC1=P(c1ccccc1)(c1ccccc1)c1ccccc1`, the growth in assay [1] is 96.3%; in assay [3], 103%; in assay [8] it was 98.2%; in assay [4] it was 91.7%; in assay [5], 88%; in assay [6], -29.4% (active). The growth in assay [7] is 99.7%.
`CC(C)N=C(N)/N=C(\N)Nc1ccc2ccc3ccccc3c2c1`: the growth in assay [1] was -67.8% (active); in assay [2], -55.3% (active); in assay [3], -93.7% (active); in assay [4], -90.5% (active); in assay [5], 3.26% (active); in assay [6], -90.9% (active). Moreover, in assay [7], the growth is -82.2% (active).
`O=[N+]([O-])C=C(c1ccccc1)c1ccccc1`: the growth in assay [1] is 66.2%; in assay [2], 76.6%; in assay [3] it was 23.7%; in assay [4], 84.8%; in assay [5], 64%; in assay [6] it was 87.3%. The growth in assay [7] was 66.4%.
As for `CCCCCCCCCCCC1N=C(N)N=C(N)N1c1cccc(Br)c1` (centres undefined), the growth in assay [1] is 38.4%; in assay [3] it was 22.4%; in assay [8], -93.9% (active); in assay [4], -87.8% (active); in assay [5] it was -100% (active); in assay [6] it was -87.7% (active). Moreover, in assay [7], the growth is -91.8% (active).
For the molecule `CC(C)(C)c1ccc(O)c(-c2ccccc2)c1`, the growth was 109% in assay [1]; 131% in assay [2]; 124% in assay [3]; 98.9% in assay [8]; 102% in assay [5]; 103% in assay [6]. Moreover, in assay [7], the growth was 104%.
